# Screen size: about 300,000 compounds; about 4,000 (1.3%) were called active. The full list was thinned out, with actives kept by preference. A number with no mark means an inactive call.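 The calls were made as follows: active = mean replicate score, as percent of positive control median, at least 50; inconclusive = mean below 50 but one replicate at or above 50; inactive = mean and every replicate below 50.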
# Test: kanamycin survival loss of SKKanGAS strain – BacTiter-Glo luminescence, streptokinase expression inhibitor project, primary screen (AID 1662);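 also: strain carries kanamycin resistance gene driven by streptokinase promoter and grows in 40 µg/ml kanamycin; loss of luminescence reflects streptokinase promoter inhibition or plain growth inhibition; 0% = median of DMSO wells and 100% = positive control at its reference dose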
# Settings: S. pyogenes SKKanGAS, kanamycin growth, 6 h, at 7.5 µM, stronger effect = higher value
row,SMILES,inhibition
1,COc1ccc(N=Nc2ccc(O)c(P(=O)(c3ccccc3)c3ccccc3)c2)cc1,41.2%
2,C/C(=N\Nc1nncc2ccccc12)c1ccc(Cl)c([N+](=O)[O-])c1,-1.2%
3,COc1ccc2[nH]c3c(=O)n(Cc4ccco4)cnc3c2c1,17.1%
4,Cc1ccccc1Nc1c([N+](=O)[O-])ccc2nonc12,4.67%
5,Cc1ccc(NC(=O)c2nc[nH]c2C(=O)N[C@@H](CCCCNC(=O)OC(C)(C)C)C(=O)OC(C)(C)C)cc1,76.8% (active)
6,O=[N+]([O-])c1cc(S(=O)(=O)Nc2cccc(Cl)c2)ccc1N=Nc1c(O)[nH]c2ccccc12,59.8% (active)
7,CC(C)CC1(C(=O)NCc2ccccn2)C=CCN1C(=O)c1ccccc1 (stereo unspecified),-5.95%
8,CC(=O)Nc1ccc(-c2csc(NC(=O)Nc3ccccc3)n2)cc1,0.751%
9,CC(=O)Nc1ccc(Nc2ncnc3c2nnn3Cc2ccccc2Cl)cc1,1.15%
10,CCN(CC)S(=O)(=O)c1ccc(N(C)Cc2ccc(C(F)(F)F)cc2)nc1,-5.95%
11,O=C(NNC1=C(C(=O)C(F)(F)F)CCC1)c1ccncc1,18.5%
12,Cc1cc(OC(C)C(=O)NC2CC(C)(C)NC(C)(C)C2)c2c(C)cc(=O)oc2c1 (stereo unspecified),2.79%
13,COc1ccccc1-c1nnc(NC(=O)c2ccc3ncsc3c2)o1,20%
14,COc1ccc(N(C(=O)c2snc(C(N)=O)c2N)C(C(=O)NC2CCCC2)c2ccco2)cc1OC (stereo unspecified),2.77%
15,Cc1cc(C)c(NC(=O)C[N+](C)(C)CC(O)COc2cccc3ccccc23)c(C)c1 (stereo unspecified),29%
16,COc1cccc(CNC(=O)c2nnn(CC(=O)Nc3cc(C)ccc3C)c2N)c1,11%
17,Cc1ccc2cccc(S(=O)(=O)N3CCN(c4ccccc4F)CC3)c2n1,-8.1%
18,COc1ccc(-c2cn[nH]c2-c2ccc(OC)cc2)cc1,75.3% (active)
19,Clc1ccc(Cl)c(Oc2ccc(Oc3nc(Cl)ccc3Cl)cc2)n1,-7.12%
20,Cc1cccc(C(=O)Nc2ccccc2-c2nnn(CC(=O)Nc3ccc4c(c3)OCCO4)n2)c1,59.1% (active)
21,CC1(C(=O)NNC(=S)NCC2CCCO2)CC1(Cl)Cl (stereo unspecified),2.55%

row,SMILES,inhibition
1,CN(C)/N=C/c1cc(Cl)cc([N+](=O)[O-])c1O,0.131%
2,COc1ccc(Cl)cc1C(=O)NNC(=S)NC1CCCC1,-3.8%
3,CCOC(=O)N1CCN(c2cc(C)c([N+](=O)[O-])cc2F)CC1,15.6%
4,CS(=O)(=O)c1ccc(Cl)c(NC(=O)Nc2ccccc2)c1,-0.376%
5,COC(=O)N/N=C/c1cn(CCCOc2ccc(C)cc2)c2ccccc12,8.83%
6,CCCCCCCCCCCCN1C(=O)CSC1c1cccnc1 (stereo unspecified),49.9% (active)
7,COc1ccc(CCNC(=O)CSc2nc3[nH]ncc3c(=O)n2-c2cccc(C(F)(F)F)c2)cc1OC,-2.08%
8,COc1cc(C(=O)NCC(=O)N2CC=C(c3ccccc3)CC2)cc(OC)c1OC,9.79%
9,O=C(c1ccc(OC2CCN(C(=O)c3cccnc3)CC2)cc1)N1CCCCCC1,-5.73%
10,O=C(Nc1nnc(C2=COCCO2)o1)c1ccc([N+](=O)[O-])s1,63.4% (active)
11,O=C(NCC(=O)N1CCN(c2ccccc2O)CC1)c1ccc2ccccc2c1,11.7%
12,C=C(C)COc1ccc(-c2n[nH]c(C)c2-c2ccccc2)c(O)c1,62.3% (active)
13,Cc1ccccc1C(=O)Nc1ccccc1Sc1ccccc1,25.4%
14,NC(=O)Cn1cc(/C=N\NS(=O)(=O)c2ccccc2)c2ccccc21,-0.681%
15,COc1ccc(C(=NN)c2ccc(OC)cc2)cc1,-9.25%
16,Cc1cc(C)cc(OCC(=O)Nc2cc(NC(=O)COc3cc(C)cc(C)c3)cc(C(=O)O)c2)c1,26%
17,O=C(Nc1ccccc1-c1nnn(CC(=O)N2CCCc3ccccc32)n1)c1cccc(Cl)c1,-0.017%
18,NCC(=O)c1cccc2ccc[n+]([O-])c12,-3.82%
19,CCC(c1nnc(SCC(=O)NNC(=O)c2ccccc2)n1Cc1ccccc1)N(C)C (stereo unspecified),-9.47%
20,Cc1ccccc1-n1c(SCC(=O)Nc2cccc3ccccc23)nc(O)cc1=O,18.6%
21,COc1ccc(CC(=O)N/N=C/c2cc([N+](=O)[O-])cc(Br)c2O)cc1,61.6% (active)

row,SMILES,inhibition
1,COc1ccc(-n2cnnc2SCC(=O)Nc2cccc([N+](=O)[O-])c2)cc1,-8.4%
2,FC(F)Oc1ccccc1C1CC(c2ccc(Br)s2)Nc2ncnn21 (stereo unspecified),59.5% (active)
3,CS(=O)(=O)c1ccc(-c2nnn(CC(=O)Nc3ccc4c(c3)OCCO4)n2)cc1,-16.5%
4,CCc1c(O)cc2n(c1=O)-c1ccccc1C2(C)C,17.4%
5,O=C(CNC(=O)c1ccc(Br)o1)Nc1ccccc1,-5.14%
6,CN(C)Cc1ccc(F)cc1Sc1cc(Cl)ccc1Cl,-3.54%
7,COc1cc(/C=C(\C#N)c2nc3c(s2)CC(C)CC3)ccc1O (stereo unspecified),10.1%
8,Clc1ccc(C2=CSC3=Nc4cccc5cccc(c45)N23)cc1,58.7% (active)
9,O=C(N/N=C/c1ccccc1O)C1CCCC1,73.1% (active)
10,CN1C(=O)/C(=C\c2ccc(-c3ccccc3)o2)SC1=S,7.05%
11,CCOC(=O)c1ccc(NC(=O)c2nc[nH]c2C(=O)NCc2ccccc2)cc1,18.8%
12,O=C(NNc1ccccc1Cl)C(O)(c1cccc(C(F)(F)F)c1)c1cccc(C(F)(F)F)c1,98.2% (active)
13,CCOC(=O)c1cnc(Nc2nc3ccccc3o2)nc1CSC(=S)N1CCCCC1,30.1%
14,O=C1/C(=C\c2ccccc2Cl)SC(=S)N1CCC(=O)N1CCCc2ccccc21,-4.28%
15,Oc1ccc(C2Nc3cccc4cccc(c34)N2)cc1,3.2%
16,O=C(Nc1ccccc1Cl)NC1(C(=O)N2CCOCC2)CCCCC1,-13%
17,Cc1ccsc1C(=O)OCC(=O)c1cc2ccccc2o1,49.9% (active)
18,CCc1nnc(NC(=O)c2sc3nc(C)cc(COC)c3c2N)s1,8.09%
19,CN(C)CCN(Cc1ccccc1)S(=O)(=O)c1csc(C(N)=O)c1,-1.24%

# — PubChem BioAssay AID1662 (Broad Institute, 2009)
